Compounds without any hit were thinned out: in the full panel of roughly 83,000, 20% have a hit.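 Note: values are percent growth. 100 is the growth of untreated cells, values between 100 and 0 indicate rising inhibition; between -100 and 0 indicates cell death.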 Values without a mark were called inactive. Active and inactive are the calls of the source. The calls were made as follows: active = growth percent below 10; inactive = the rest.
These compounds were tested on CCRF-CEM leukemia (assay: NCI-60 one-dose screen, 48 h (100 = growth as untreated, 0 = no growth, -100 = all killed)). Details: 10 µM.

SMILES | growth
O=C(CSc1ccc(-c2ccc(Cl)cc2)nn1)Nc1ccc(Cl)c(C(F)(F)F)c1 | 44.9%
COc1cc(/C=N/NC(=O)c2ccc3nc(-c4ccc(Cl)cc4)[nH]c3c2)cc(OC)c1OC | -4.37% (active)
COc1cnc2c(c1)C(=O)c1c-2n(CCCNCCO)c(=O)c2cc(OC)c(OC)cc12 | 12.8%
O=C(CSc1nnc(-c2c[nH]c3ccccc23)n1-c1ccccc1)Nc1ccc(C(=O)/C=C/c2cccc([N+](=O)[O-])c2)cc1 | 96.1%
NC1=NC(c2ccccc2Cl)N=C(Nc2nn[nH]n2)N1 (configuration not stated) | 151%
O=C1NC(=NC23CC4CC(CC(C4)C2)C3)N/C1=C\c1ccc2ncccc2n1 | -9.82% (active)
COc1cccc(/C=C2\N=C(C)N(CCc3ccc(S(N)(=O)=O)cc3)C2=O)c1 | 96.4%
CC1(C)[C@@H](NCO)CC[C@]2(C)[C@H]3C(=O)C=C4[C@@H]5C[C@](C)(CO)CC[C@]5(C)CC[C@@]4(C)[C@]3(C)CC[C@@H]12 | 70.3%
CN1CCN(Cc2ccc(NC(=O)c3cncc(C#Cc4cnc5ccc(N[C@H]6CCOC6)nn45)c3)cc2C(F)(F)F)CC1 | -2.23% (active)
N#Cc1c(NC(=O)c2ccc(C(F)(F)F)cc2C(F)(F)F)sc2c1CCC(=O)C2 | -30% (active)
COc1ccccc1[C@H]1C(C(=O)c2ccc(O)cc2)C2(N[C@@H]1c1ccccc1)C(=O)Nc1ccc(Br)cc12 (some centres not stated) | 22%
CN(CCF)c1ccc(/C=C/C(=O)c2ccc(N)cc2O)cc1 | 60.8%
N#Cc1c(NC(=O)c2cccc(C(F)(F)F)c2)sc2c1CCC(O)=C2 | 21.9%
O=C(CNc1nc(-c2ccccc2)cs1)Nc1cccc([N+](=O)[O-])c1 | 0.432% (active)
O=C1Nc2cc(Cl)ccc2/C1=C/c1ccc(OCc2ccc(Br)cc2F)cc1 | 5.01% (active)
CC1(C)CC[C@]2(C(=O)NCCCNCCCCNCCCN)CC[C@]3(C)C(=CC[C@@H]4[C@@]5(C)Cc6c([nH]c7ccccc67)C(C)(C)[C@@H]5CC[C@]43C)[C@H]2C1 | 64.4%
COc1cc2c(cc1OC)CN(CCCCOc1cc(O)c3c(=O)cc(-c4ccccc4)oc3c1)CC2 | 32.2%
CCCn1c(=O)c2[nH]c(-c3ccc(OCc4nc5ccc(C#N)cc5[nH]4)cc3)nc2n(CCC)c1=O | 83.6%
O=c1[nH]c2ccc(Cl)cc2cc1CSc1ccc(Nc2nccc(-c3ccc4ccccc4c3)n2)cc1 | 80%

SMILES | growth
COc1cc(C2CC(c3ccc(C)cc3)=Nc3c(N)nc(N)nc3N2)ccc1Oc1nc(Nc2ccc(F)cc2)nc(N(C)C)n1 (configuration not stated) | 47.1%
COc1cc2c3c(n(CCCNC(C)C)c(=O)c2cc1OC)-c1nc2c(cc1C3=O)OCO2 | 5.05% (active)
CC(=O)NNc1ccc2nnc(-c3ccc(Br)cc3)n2n1 | 40.1%
Cc1ccc(-c2nc3ccc(C(=O)N=Nc4c(O)[nH]c5ccc([N+](=O)[O-])cc45)cc3[nH]2)cc1 | 61.2%
COc1cc(OC(F)(F)F)ccc1C(=O)Nc1sc2c(c1C#N)CCC(=O)C2 | 18.3%
COc1ccc(CN2[C@@H](C(=O)NCc3ccc(C(=O)NO)cc3)Cc3c([nH]c4ccccc34)[C@@H]2C)cc1 | 15.8%
Cc1cccc2cc(-c3cc(-c4ccccc4)nc(=S)[nH]3)c(Cl)nc12 | 66.2%
O=C(c1ccc([N+](=O)[O-])c([N+](=O)[O-])c1O)n1[nH]c(=O)c2ccccc2c1=O | 30.5%
COc1ccc(-c2cc(-c3cc(C(=O)c4ccccc4)n4ccc(C)cc34)nc(N)c2C#N)cc1 | 98.3%
NC(=Nc1ccc(OCCCCCCCCn2ccnn2)cc1)c1ccccc1 | 15.6%
COc1ccc(C=CC(=O)c2ccc(-n3c(C)nc4c(cnn4-c4ccccc4)c3=O)cc2)cc1 | 46.4%
CCOC(=O)C1=C(N)N(c2ccc(Cl)cc2)C2=C(C(=O)CC(C)(C)C2)C1c1ccc(N2CCOCC2)cc1 (configuration not stated) | 100%
CC1=N/C(=C\c2ccc(N(C)C)cc2)C(=O)N1CCc1ccc(S(N)(=O)=O)cc1 | 88.4%
CC(C)(C)Nc1nc2cc(Cl)c(Cl)cc2nc1S(C)(=O)=O | -17.9% (active)
CO[C@H]1CSS[C@@H]1Cn1nc(-c2ccc(Oc3ccccc3)cc2)c2c(N)ncnc21 | -16% (active)
CNC(=O)c1cc(-c2ccc(NC(=O)Nc3ccc(C)cc3)cc2)nc2cccnc12 | 93.5%
COc1cccc(-c2ccc(/C=N/NC(=O)c3[nH]c4ccc(Br)cc4c3-c3ccccc3)o2)c1 | -5.45% (active)
COc1ccc(-c2cc(-c3cc(C(=O)c4ccc(Br)cc4)n4ccc(C)cc34)nc(N)c2C#N)cc1 | 98.2%

— PubChem BioAssay (NCI)
